# In PubChem BioAssay:
# The source made the active and inactive calls.
# Key:
# [1] = biological target: Albumin (Bos taurus) (UniProt P02769); assay: bovine serum albumin binders on microarray, profiling panel, artefact control for SMM control protein annotation, biochemical, small-molecule microarray, Alexa647 label, 635/667 nm fluorescence (AID 1118); details: BSA-A647 binding, fluorescence 635 nm, higher = more signal;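 further: score merges 667 nm emission intensity and signal-to-noise per printed compound spot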
# Chain of Albumin (Bos taurus) (P02769 whole entry, looked up): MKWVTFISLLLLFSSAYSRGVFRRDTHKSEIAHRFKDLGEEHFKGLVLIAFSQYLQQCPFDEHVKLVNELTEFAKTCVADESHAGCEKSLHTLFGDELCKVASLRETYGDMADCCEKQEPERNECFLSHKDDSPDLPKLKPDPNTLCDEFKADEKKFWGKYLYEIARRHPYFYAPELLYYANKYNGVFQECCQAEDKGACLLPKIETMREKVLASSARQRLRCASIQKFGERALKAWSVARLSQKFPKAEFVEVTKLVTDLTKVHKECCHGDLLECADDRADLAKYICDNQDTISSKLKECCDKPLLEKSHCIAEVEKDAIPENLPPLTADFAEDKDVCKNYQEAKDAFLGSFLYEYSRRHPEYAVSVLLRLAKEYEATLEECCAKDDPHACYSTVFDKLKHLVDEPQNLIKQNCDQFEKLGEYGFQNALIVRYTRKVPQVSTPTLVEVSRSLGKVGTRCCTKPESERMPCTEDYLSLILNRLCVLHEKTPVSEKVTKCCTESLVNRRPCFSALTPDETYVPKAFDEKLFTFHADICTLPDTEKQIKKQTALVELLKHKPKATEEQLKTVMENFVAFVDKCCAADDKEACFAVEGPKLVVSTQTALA
# [2] = small-molecule microarray binders of probe aXIP, primary screen, biochemical, NeuroSMM set, 635/667 nm fluorescence (AID 1119); details: higher = more signal, called active from +8 up or from −8 down;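 further: probe is the protein aXip251-270 applied at 1 µg/mL to compound-printed slides; binding of probe to printed compounds measured as 667 nm fluorescence plus signal to noise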
# [3] = small-molecule binders of probe aNOTCH3, primary screen, biochemical, small-molecule microarray, 635/667 nm fluorescence (AID 1120); details: higher = more signal;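 further: probe is a biotin-tagged antibody raised against NOTCH3 rather than NOTCH3 protein; score merges spot fluorescence near 667 nm with spot signal to noise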
# [4] = small-molecule binders of probe aNOTCH2, primary screen, biochemical, small-molecule microarray, 635/667 nm fluorescence (AID 1121); details: higher = more signal;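 further: score merges feature fluorescence read at 667 nm with its signal to noise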
# [5] = biological target: Carbonic anhydrase 2 (Homo sapiens) (UniProt P00918); assay: CAII small-molecule binders, profiling panel, biochemical, small-molecule microarray, Alexa647-labelled CAII (AID 1122); details: CAII-A647 binding fluorescence, higher = more signal
# [6] = COS7 lysate on small-molecule microarray, probe aHis, 635 nm (AID 1123); details: COS7 cell lysate, fluorescence, higher = more signal;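 further: z-score combines 667nm fluorescence intensity with signal-to-noise per printed compound spot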
# [7] = compound binding in COS7 lysate, probe aLAP1, primary screen, cell lysate, small-molecule microarray (AID 1124); details: probe aLAP1, fluorescence, higher = more signal;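 further: lysate comes from COS7 cells expressing LAP1 and is applied at 0.3 µg/mL; score merges spot fluorescence near 667 nm with signal-to-noise over triplicate slides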
# [8] = test system: Sam68 (KHDRBS1); assay: Sam68 small-molecule binders, primary screen, biochemical, small-molecule microarray, 635 nm fluorescence (AID 1125); details: small-molecule microarray binding, higher = more signal;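 further: score merges 667 nm channel intensity with signal to noise over triplicate slides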
# [9] = test system: Chordin-like protein 2 (CHRDL2); assay: CHRDL2 small-molecule binders, primary screen, biochemical, small-molecule microarray, 635 nm fluorescence (AID 1126); details: small-molecule microarray binding, fluorescence 635 nm; higher = more signal;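 further: printed compound slides probed with Chrdl2 protein at 4 µg/mL for 1 h at 4 C; score merges 667 nm emission intensity with signal to noise over three replicate slides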
# [10] = biological target: Concanavalin-A (Canavalia ensiformis) (UniProt P02866); assay: ConA small-molecule binders, primary screen, artefact control for SMM control protein annotation, biochemical, small-molecule microarray, Alexa647 label, 635 nm (AID 1127); details: ConA-A647 binding fluorescence, higher = more signal;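 further: z combines 667 nm emission intensity with signal-to-noise across three replicate slides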
# Chain of Concanavalin-A (Canavalia ensiformis) (P02866 whole entry, looked up): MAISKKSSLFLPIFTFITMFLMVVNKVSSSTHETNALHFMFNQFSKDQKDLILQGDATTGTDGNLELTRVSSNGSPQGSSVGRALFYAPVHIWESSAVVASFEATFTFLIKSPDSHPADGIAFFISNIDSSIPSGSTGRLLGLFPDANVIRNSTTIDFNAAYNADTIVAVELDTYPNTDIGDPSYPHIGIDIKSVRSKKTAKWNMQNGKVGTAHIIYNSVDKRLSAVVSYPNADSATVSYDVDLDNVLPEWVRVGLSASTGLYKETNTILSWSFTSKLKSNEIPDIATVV
# [11] = anti-His antibody binders, primary screen, artefact control for SMM control protein annotation, biochemical, small-molecule microarray, 635 nm fluorescence (AID 1128); details: anti-His Alexa647 antibody binding, higher = more signal;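 further: score merges feature fluorescence with signal-to-noise for each printed compound spot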
# [12] = test system: Human papillomavirus type 1a E7 protein (residues 1-88); assay: HPV1a E7 small-molecule binders, primary screen, biochemical, small-molecule microarray, residues 1-88, 635 nm (AID 1129); details: small-molecule microarray binding, fluorescence 635 nm; higher = more signal
# [13] = biological target: Focal adhesion kinase 1 (Homo sapiens) (UniProt Q05397); assay: small-molecule microarray binders of FAK, primary screen, biochemical, 635/667 nm fluorescence, BSA, DTT (AID 1130); details: PTK2 binding, 635 nm fluorescence, higher = more signal;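 further: composite of spot emission at 667 nm and signal to noise over triplicate slides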
# Chain of Focal adhesion kinase 1 (Homo sapiens) (Q05397 whole entry, looked up): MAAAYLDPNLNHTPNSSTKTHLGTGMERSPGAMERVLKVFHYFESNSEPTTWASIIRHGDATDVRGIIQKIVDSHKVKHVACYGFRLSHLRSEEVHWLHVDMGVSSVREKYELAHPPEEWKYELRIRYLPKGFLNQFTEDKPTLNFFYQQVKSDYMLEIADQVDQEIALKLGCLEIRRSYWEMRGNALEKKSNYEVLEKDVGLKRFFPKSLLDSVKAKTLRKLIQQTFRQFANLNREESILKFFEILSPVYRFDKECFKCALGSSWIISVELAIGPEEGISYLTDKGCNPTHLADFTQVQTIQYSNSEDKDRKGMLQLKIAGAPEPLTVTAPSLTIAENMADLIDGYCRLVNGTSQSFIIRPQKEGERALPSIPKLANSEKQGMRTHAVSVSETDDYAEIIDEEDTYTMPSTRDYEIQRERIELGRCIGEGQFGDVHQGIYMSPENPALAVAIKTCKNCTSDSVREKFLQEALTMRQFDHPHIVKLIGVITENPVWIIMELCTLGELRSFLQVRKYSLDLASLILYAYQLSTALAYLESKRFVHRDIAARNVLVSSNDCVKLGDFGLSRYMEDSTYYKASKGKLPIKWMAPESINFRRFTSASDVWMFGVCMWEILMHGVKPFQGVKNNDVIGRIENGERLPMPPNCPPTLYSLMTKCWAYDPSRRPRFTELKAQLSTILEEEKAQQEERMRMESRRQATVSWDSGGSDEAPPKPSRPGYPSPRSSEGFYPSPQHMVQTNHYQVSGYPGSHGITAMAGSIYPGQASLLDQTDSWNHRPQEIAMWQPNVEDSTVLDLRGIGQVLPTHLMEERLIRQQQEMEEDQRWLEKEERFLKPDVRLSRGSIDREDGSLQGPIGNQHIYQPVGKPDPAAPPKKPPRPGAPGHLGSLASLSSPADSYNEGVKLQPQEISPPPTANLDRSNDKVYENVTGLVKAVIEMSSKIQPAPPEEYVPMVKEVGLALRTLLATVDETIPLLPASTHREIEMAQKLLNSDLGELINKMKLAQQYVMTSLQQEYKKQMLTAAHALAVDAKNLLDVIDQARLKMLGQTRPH
# [14] = test system: Fibrinogen (Alexa647-labelled); assay: fibrinogen binders on compound microarrays, profiling panel, artefact control for SMM control-protein annotation, biochemical, small-molecule microarray, 635/667 nm fluorescence (AID 1131); details: fibrinogen-A647 binding fluorescence, higher = more signal;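 further: z-score merges 667 nm fluorescence with per-spot signal-to-noise over triplicate slides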
# [15] = biological target: Follistatin (Homo sapiens) (UniProt P19883); assay: follistatin binders on small-molecule microarrays, primary screen, biochemical, small-molecule microarray, 635/667 nm fluorescence (AID 1132); details: FST binding, 635 nm fluorescence, higher = more signal
# Chain of Follistatin (Homo sapiens) (P19883 whole entry, looked up): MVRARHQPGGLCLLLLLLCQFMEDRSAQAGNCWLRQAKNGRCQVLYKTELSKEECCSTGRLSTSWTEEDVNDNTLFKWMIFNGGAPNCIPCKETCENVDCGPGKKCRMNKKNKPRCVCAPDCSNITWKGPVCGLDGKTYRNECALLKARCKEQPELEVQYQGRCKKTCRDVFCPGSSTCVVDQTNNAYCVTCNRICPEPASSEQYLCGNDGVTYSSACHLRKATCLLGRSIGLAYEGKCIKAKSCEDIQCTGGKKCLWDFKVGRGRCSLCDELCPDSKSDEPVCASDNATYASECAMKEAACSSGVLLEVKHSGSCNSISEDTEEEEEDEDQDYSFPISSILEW
# [16] = biological target: Fibroblast growth factor 2 (Homo sapiens) (UniProt P09038); assay: FGF2 binders on small-molecule microarrays, primary screen, biochemical, small-molecule microarray, 635/667 nm fluorescence (AID 1133); details: small-molecule microarray binding, FGF2, fluorescence 635/667; higher = more signal
# Chain of Fibroblast growth factor 2 (Homo sapiens) (P09038 whole entry, looked up): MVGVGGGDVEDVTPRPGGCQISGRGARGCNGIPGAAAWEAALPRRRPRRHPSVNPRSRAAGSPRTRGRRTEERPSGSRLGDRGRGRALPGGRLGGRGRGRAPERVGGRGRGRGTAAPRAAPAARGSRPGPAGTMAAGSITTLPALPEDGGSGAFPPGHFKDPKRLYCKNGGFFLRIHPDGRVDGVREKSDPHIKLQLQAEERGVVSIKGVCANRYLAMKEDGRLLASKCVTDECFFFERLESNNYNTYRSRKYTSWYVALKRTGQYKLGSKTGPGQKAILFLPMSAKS
# [17] = mitochondrial membrane potential change in A549 cells, profiling panel, cell-based, JC-1 fluorescence, basal, 24 h, 100 nL (AID 1138); details: higher = more signal;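 further: A549 lung adenocarcinoma cells under basal conditions with no added stimulus; test concentration not given here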
# [18] = test system: Lefty1; assay: Lefty1 binders on small-molecule microarrays, primary screen, biochemical, small-molecule microarray, 635/667 nm fluorescence (AID 1139); details: small-molecule microarray binding, fluorescence 635/667; higher = more signal
# [19] = test system: wheat germ agglutinin (Triticum aestivum), Alexa647-labelled; assay: wheat germ agglutinin binders on compound microarrays, profiling panel, artefact control for SMM control-protein annotation, biochemical, small-molecule microarray, 635/667 nm fluorescence (AID 1140); details: WGA-A647 binding, 635 nm fluorescence, higher = more signal;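 further: score merges 667 nm feature emission with signal to noise over triplicate slides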
# [20] = biological target: Luciferin 4-monooxygenase (Photinus pyralis) (UniProt P08659); assay: firefly luciferase enzyme inhibitors, primary screen, biochemical, luminescence, purified enzyme, 2006 set (AID 1141); details: SteadyGlo luminescence, 30 min, higher = more signal, called active from +8 up or from −8 down;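 further: cell-free assay with purified firefly luciferase at 100 ng per well in PBS; test concentration not given here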
# Chain of Luciferin 4-monooxygenase (Photinus pyralis) (P08659 whole entry, looked up): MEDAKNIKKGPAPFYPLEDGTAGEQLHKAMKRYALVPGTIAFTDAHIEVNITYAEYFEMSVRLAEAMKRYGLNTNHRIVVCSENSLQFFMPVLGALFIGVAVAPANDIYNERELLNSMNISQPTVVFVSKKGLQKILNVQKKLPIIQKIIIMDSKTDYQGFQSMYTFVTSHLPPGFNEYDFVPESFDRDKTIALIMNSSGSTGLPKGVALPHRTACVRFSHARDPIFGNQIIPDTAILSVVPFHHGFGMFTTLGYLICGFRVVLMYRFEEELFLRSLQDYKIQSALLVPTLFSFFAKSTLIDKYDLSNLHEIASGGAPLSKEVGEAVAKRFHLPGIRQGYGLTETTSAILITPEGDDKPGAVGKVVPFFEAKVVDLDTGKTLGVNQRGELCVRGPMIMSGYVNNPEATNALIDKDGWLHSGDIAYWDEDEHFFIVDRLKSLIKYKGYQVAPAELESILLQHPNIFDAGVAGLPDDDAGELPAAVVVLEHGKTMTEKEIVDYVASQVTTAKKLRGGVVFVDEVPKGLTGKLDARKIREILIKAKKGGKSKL
Compound,composite z-score [1],composite Z-score [2],composite z-score [3],composite z-score [4],composite z-score [5],composite z-score [6],composite z-score [7],composite z-score [8],composite z-score [9],composite z-score [10],composite z-score [11],composite z-score [12],composite z-score [13],composite z-score [14],composite z-score [15],composite z-score [16],z-score [17],composite z-score [18],composite z-score [19],z-score [20]
C[C@@H](c1ccccc1)N1C(=O)[C@H]2[C@H]3[C@H](O)[C@H](O)CC(=NOC[C@@H](O)COCc4ccco4)[C@H]3CC[C@H]2C1=O,-0.0559,-0.0004 (inactive),0.106,-0.189,-0.578,-0.795,0.565,-0.382,1.51,-0.832,0.0749,-1.09,-0.546,0.658,1.1,1.36,-0.882,1.05,0.0723,0.997 (inactive)
O=C1[C@H]2[C@H]3[C@H](O)[C@H](O)CC(=NO[C@@H]4O[C@H](CO)[C@@H](O)[C@H](O)[C@H]4O)[C@H]3CC[C@H]2C(=O)N1c1ccc(F)cc1F,-0.168,-0.463 (inactive),0.196,-0.177,-0.556,-0.258,0.0482,1.07,-0.819,-1.06,-1.26,-0.162,0.633,0.192,-1.22,0.502,-0.352,-0.152,-0.052,1.42 (inactive)
C[C@@H]1CC[C@H]2C(=O)O[C@@H](CN=[N+]=[N-])CN2[C@H]1c1ccc(Br)cc1,0.677,-0.283 (inactive),-0.0343,-0.0287,0.236,1.02,0.373,1.12,0.526,1.07,2.89,1.15,0.694,0.952,0.515,0.376,0.285,0.506,0.829,-1.59 (inactive)
CC(=O)OC[C@H]1O[C@H](CC=NOCC[C@@H]2C=C[C@H](OC(C)=O)[C@@H](COC(C)=O)O2)C=C[C@@H]1OC(C)=O,-0.076,-0.69 (inactive),0.127,-0.165,-0.146,-0.489,-0.099,1.29,0.973,0.304,1.77,0.642,-0.216,-0.305,0.447,1.02,-0.6,1.29,-0.111,0.966 (inactive)
CCOC(=O)[C@H](CC(C)C)NC(=O)CCC1CC(OC(=O)NCc2ccc3c(c2)OCO3)CC2(CCCC(COC(=O)NCCc3ccccc3OC)O2)O1 (stereo not given in full),0.31,1.05 (inactive),-0.0328,-0.0633,0.127,0.754,0.0278,1.29,0.663,1.05,0.746,1.13,0.283,0.669,0.826,1.15,-0.717,0.787,0.196,0.867 (inactive)
COC(=O)[C@H](C)NC(=O)CCC1CC(OC(=O)NCc2cccc3ccccc23)CC2(CCCC(COC(=O)NCCc3ccccc3OC)O2)O1 (stereo not given in full),0.707,-0.18 (inactive),0.0893,-0.185,0.548,1.06,-0.557,1.3,0.409,0.917,1.13,1.18,0.656,0.661,0.941,0.544,-0.358,0.89,0.316,0.603 (inactive)
CCOC(=O)CCN1C(=O)[C@H]2[C@H]3[C@H](O)[C@H](O)CC(=NNC(=O)OCC)[C@H]3CC[C@H]2C1=O,-0.898,-0.17 (inactive),0.0927,-0.145,0.505,0.294,-0.0069,0.398,1.27,-2.61,0.307,-0.113,0.276,-1.05,0.799,0.406,-0.918,1.01,-0.656,0.303 (inactive)
O=C(NCCC[N+]1=CC=NC1c1ccccc1)N1CCCc2nc(-c3ccc(Br)cc3)ccc21 (stereo not given),0.452,0.762 (inactive),-0.222,-0.119,-0.0214,-0.382,-0.264,0.152,0.421,0.605,0.862,-0.493,0.183,0.692,0.733,0.208,1.76,0.27,-0.471,0.395 (inactive)
COC(=O)[C@@H]1CC[C@H](C)[C@@H](c2ccc(C)cc2)N1C(=O)c1ccc(C=NO[C@@H](C)c2cc(-c3c(C)cc(C)cc3C)no2)cc1,0.432,-0.136 (inactive),-0.004,-0.126,0.154,-0.0142,-0.207,1.2,0.306,0.894,-0.637,0.706,0.137,0.602,0.365,0.553,1.65,0.677,0.0859,0.195 (inactive)
COC(=O)[C@H](C)NC(=O)CCC1CC(OC(=O)NCCc2ccc(F)cc2)CC2(CCCC(COC(=O)NCC3CCCCC3)O2)O1 (stereo not given in full),0.0505,0.697 (inactive),-0.0362,-0.106,0.427,1.52,0.191,1.3,0.507,0.971,0.608,1.19,0.178,0.86,0.639,0.572,-1.03,0.744,0.804,0.765 (inactive)
CCOC(=O)[C@H](CC(C)C)NC(=O)CCC1CC(OC(=O)NCc2ccc3c(c2)OCO3)CC2(CCCC(COC(=O)NCc3ccccc3)O2)O1 (stereo not given in full),0.646,1.09 (inactive),-0.226,-0.146,0.198,1.25,-0.118,1.19,0.161,1.01,0.333,0.946,0.0786,0.926,0.659,0.495,-0.0369,1.03,0.786,0.976 (inactive)
